Screening results from PubChem.
A selection: hits, their analogues and other compounds. The true share with any hit is near 3.8%.
MPTP block = mitochondrial permeability transition pore inhibitors, primary screen, biochemical, isolated mouse mitochondria, absorbance | inhibition, % at 10 µM | AID 602449, 2012 | Ca2+ swelling absorbance, 30 min | 360,000 compounds, 1.4% hits;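 active = inhibition of 50% or more, scaled per plate between neutral and stimulator controls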;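 also: 0% = DMSO wells given calcium and 100% = 1 mM EGTA wells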
Mot1-301 SUMO = yeast Mot1-301 growth rescue at high temperature, primary screen, SUMOylation pathway inhibitor project, S. cerevisiae, ATP luminescence, 38.5C | S. cerevisiae Mot1-301 growth rescue; percent above DMSO median, 100 means doubled | growth rescue, % at 18.8 µM | 320,000 compounds, 1% hits;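 active = every valid replicate shows activation above 250% relative to neutral control wells; inactive = the rest, any valid replicate at or below 250%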;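 also: OY570 slx delta 5 strain wells were the positive control but not used for scaling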
FAS-TE inh = FAS thioesterase domain inhibitors, primary screen, biochemical, fluorescence intensity, uHTS. Fatty acid synthase (Homo sapiens), P49327. 360,000 compounds, 0.67% hits. recombinant FAS-TE, OMFH fluorogenic substrate, fluorescence endpoint. inhibition, % at 15 µM;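 active = compounds whose normalised, plate-corrected inhibition of enzyme fluorescence in the single-dose primary screen is 50% or more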;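 also: 0% = DMSO with enzyme and 100% = substrate without enzyme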
Target sequence (P49327 whole entry, looked up, the tested form may be a part): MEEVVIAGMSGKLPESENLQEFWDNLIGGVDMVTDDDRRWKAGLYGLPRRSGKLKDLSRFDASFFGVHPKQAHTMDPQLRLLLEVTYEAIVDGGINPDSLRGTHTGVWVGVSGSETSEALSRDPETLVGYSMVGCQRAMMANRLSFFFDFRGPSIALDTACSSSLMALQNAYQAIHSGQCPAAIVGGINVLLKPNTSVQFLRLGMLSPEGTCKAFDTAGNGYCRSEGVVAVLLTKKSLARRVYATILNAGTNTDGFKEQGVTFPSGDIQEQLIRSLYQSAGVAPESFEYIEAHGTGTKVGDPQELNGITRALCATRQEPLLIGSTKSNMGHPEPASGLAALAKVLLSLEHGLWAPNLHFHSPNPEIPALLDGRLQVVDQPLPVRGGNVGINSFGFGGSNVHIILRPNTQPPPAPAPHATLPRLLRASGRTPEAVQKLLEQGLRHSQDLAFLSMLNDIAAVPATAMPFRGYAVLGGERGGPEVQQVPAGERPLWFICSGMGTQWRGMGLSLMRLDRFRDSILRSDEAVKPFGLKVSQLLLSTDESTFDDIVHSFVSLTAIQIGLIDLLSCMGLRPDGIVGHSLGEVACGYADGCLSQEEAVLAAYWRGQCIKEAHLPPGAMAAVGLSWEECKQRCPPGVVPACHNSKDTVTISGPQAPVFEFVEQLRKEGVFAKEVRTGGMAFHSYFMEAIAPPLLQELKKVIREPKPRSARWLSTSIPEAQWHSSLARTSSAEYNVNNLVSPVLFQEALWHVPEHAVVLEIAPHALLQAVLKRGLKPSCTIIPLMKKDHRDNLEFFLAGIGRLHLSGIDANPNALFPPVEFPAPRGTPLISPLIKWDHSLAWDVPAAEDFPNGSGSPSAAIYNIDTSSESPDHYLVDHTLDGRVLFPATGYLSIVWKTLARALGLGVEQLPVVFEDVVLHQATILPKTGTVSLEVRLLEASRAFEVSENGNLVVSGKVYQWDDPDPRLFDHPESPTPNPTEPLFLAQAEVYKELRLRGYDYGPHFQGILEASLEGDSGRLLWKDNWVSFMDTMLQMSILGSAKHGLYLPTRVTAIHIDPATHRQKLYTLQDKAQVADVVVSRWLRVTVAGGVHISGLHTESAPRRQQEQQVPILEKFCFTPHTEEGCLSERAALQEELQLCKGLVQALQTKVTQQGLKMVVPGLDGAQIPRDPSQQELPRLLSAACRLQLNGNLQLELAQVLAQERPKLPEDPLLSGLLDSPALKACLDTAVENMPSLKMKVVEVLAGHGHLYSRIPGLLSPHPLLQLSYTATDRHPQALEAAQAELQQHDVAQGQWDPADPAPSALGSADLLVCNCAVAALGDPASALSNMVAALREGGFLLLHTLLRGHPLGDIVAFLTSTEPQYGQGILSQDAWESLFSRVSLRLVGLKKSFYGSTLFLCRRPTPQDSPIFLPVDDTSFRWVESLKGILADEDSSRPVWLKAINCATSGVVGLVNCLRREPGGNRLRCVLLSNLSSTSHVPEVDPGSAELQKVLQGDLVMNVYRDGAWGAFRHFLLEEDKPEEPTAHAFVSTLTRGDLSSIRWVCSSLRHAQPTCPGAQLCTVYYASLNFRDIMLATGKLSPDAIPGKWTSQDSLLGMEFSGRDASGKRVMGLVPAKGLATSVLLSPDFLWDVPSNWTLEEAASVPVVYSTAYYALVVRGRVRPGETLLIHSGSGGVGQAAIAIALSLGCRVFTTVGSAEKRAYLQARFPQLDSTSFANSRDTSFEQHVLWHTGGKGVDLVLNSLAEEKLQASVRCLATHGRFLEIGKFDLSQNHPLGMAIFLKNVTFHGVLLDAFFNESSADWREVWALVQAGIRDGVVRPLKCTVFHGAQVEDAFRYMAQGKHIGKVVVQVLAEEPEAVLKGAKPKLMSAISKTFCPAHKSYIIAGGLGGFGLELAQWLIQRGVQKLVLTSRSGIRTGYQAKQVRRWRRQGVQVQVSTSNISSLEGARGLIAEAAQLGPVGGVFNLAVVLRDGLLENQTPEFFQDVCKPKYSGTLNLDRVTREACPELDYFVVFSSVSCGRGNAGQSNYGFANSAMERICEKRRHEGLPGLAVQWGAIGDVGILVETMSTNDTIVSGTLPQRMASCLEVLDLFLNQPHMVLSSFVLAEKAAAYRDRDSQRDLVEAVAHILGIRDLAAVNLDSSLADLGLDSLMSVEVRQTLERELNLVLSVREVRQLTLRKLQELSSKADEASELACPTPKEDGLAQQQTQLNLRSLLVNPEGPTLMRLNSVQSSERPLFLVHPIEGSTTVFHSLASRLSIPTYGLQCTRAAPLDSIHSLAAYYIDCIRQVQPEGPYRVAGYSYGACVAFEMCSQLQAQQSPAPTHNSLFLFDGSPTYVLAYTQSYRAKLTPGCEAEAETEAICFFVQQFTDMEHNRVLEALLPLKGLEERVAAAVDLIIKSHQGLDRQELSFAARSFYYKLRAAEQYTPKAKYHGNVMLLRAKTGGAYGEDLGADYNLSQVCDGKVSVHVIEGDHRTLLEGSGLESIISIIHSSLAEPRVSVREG
aDG glyco up = activators of alpha-DG glycosylation, primary screen, uHTS, Pro5-aDG cells, AlphaScreen; alpha-DG glycosylation AlphaScreen (IIH6); 0% Pro5, 100% B10-LARGE cell signal; activation, % at 10 µM; 360,000 compounds, 0.22% hits;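 active = activation of at least 8% versus controls, or a plate z-score of at least 8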;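 also: Pro5 are CHO cells carrying HIG-tagged alpha-DG that lacks glycosylation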
Cardio protect = cardioprotection against H2O2-induced cell death, primary screen, uHTS, H9c2 cells, ATPLite luminescence | 360,000 compounds, 0.63% hits | H9c2 cardiomyocytes, H2O2 injury protection, 2 h | protection from H2O2 cell death, % at 20 µM;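 active = compounds giving at least 50% protection of heart cells from peroxide-induced death in the single-dose screen, raw or plate-pattern-corrected value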;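 also: 0% = DMSO wells with peroxide and 100% = DMSO wells without peroxide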
CR mimetic SO = reduction of superoxide in aged yeast, primary screen, HTS; S. cerevisiae aged cells, superoxide DHE fluorescence; hits give low values; superoxide response (% of plate mean), % at 10 µM; 330,000 compounds, 0.18% hits; AID 2690, 2010;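 active = superoxide response under a set limit, about three screen SD below normal, cut at about 65% in these data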;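 also: yeast aged for seven days with compound at 30 °C before DHE staining; 100% = average MFI of all compound-treated wells on the plate with controls excluded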
FAS-TE conf = FAS thioesterase domain inhibitors, confirmation, biochemical, fluorescence intensity, single concentration. shares compounds with FAS-TE inh. recombinant FAS-TE, OMFH fluorogenic substrate. inhibition, % at 15 µM. 2,300 compounds, 45% hits;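 active = compounds inhibiting the enzyme by at least 50% at 15 µM in any one of the replicates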;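 also: 0% = enzyme with DMSO only and 100% = wells lacking enzyme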
Rh123 counter = fluorescence retest of MPTP screen hits in isolated mitochondria, single concentration; membrane potential, Rhodamine 123 fluorescence; inhibition, % at 10 µM; 5,000 compounds, 78% hits; shares compounds with MPTP block; in the data active = inhibition above about 22%;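 also: 0% = DMSO vehicle and 100% = positive control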
MPTP swell DR = mitochondrial permeability transition pore inhibitors, dose response, biochemical, absorbance, uHTS hits; 780 compounds, 58% hits; shares compounds with MPTP block; isolated mitochondria swelling; IC50, µM; in the data active = IC50 below about 20 µM
MPTP counter DR = fluorescent counter-screen in isolated mitochondria, dose response, counter-screen for MPTP inhibitor project, biochemical, fluorescence, uHTS hits. shares compounds with MPTP block. isolated mitochondria counterscreen, fluorescence read-out. IC50, µM. 780 compounds, 49% hits; in the data active = IC50 below about 80 µM
An asterisk follows results filed as active; i = inactive; / = not tested or not shown.

SMILES | MPTP block | Mot1-301 SUMO | FAS-TE inh | aDG glyco up | Cardio protect | CR mimetic SO | Rh123 counter | others
C[C@H]1[C@@H](OS(=O)(=O)O)C[C@@H]2C[C@H]([C@@H](O)c3cc(=O)[nH]c(=O)[nH]3)NC3=NC[C@H]1N32 | 1 | / | 0 | 0 | 2 | / | /
Cc1ccc(Cl)cc1N1CCN(CCN)CC1 | 78* | 12 | -15 | 0 | 8 | 117 | -8 | MPTP swell DR=12*;MPTP counter DR=>80
CC(C)(C)c1ccc(CSc2cnn(C(C)(C)C)c(=O)c2Cl)cc1 | 92* | -6 | -66 | 1 | -19 | 110 | 85*
CN(Cc1cccc(-c2ccncc2)c1)C(=O)Oc1ccccc1Cc1ccccc1 | 90* | / | 22 | 1 | / | / | 114*
C[C@]12CC[C@H](N)CC1=CCC1C2CC[C@@]2(C)C1CC[C@@H]2O (some centres undefined) | 1 | 20 | 0 | 1 | -5 | 123 | /
O=C(Nc1ccc(Cl)cc1)O/N=C(\c1ccccc1)c1ccccn1 | 87* | 0 | 0 | 0 | 2 | 90 | 101*
CC(C)NCC(O)c1ccc(C2CCCC2)cc1 (centres undefined) | 96* | -11 | -7 | 0 | 8 | 110 | -8 | MPTP swell DR=16*;MPTP counter DR=>80
Nc1c2c(nc3sc4c(c13)CCCC4)CCCC2 | 55* | 152 | 5 | 2 | -9 | 95 | 80*
Oc1c(Br)c(Br)c(Br)c(Br)c1Br | 67* | 34 | 60* | 0 | -8 | 120 | 87* | FAS-TE conf=72*
CC(C)NS(=O)(=O)c1ccc(OCC(=O)N2CCN(Cc3ccc4c(c3)OCO4)CC2)c(Cl)c1 | 54* | -2 | 50* | 2 | -4 | 92 | 32*
Nc1c2c(nc3sc4c(c13)CCCC4)CCCCC2 | 6 | 41 | -5 | 1 | -28 | 103 | /
COc1ccc(-n2nnnc2C(CCc2ccccc2)N2CCC3(CC2)C(=O)NCN3c2ccccc2)cc1 (centres undefined) | 4 | / | 41 | 0 | -9 | / | /
CCOC(=O)c1ccc(N=C(CC)c2c(O)n(C)c(=O)n(C)c2=O)cc1 | 90* | 8 | 8 | 0 | -6 | 101 | 3 | MPTP swell DR=2.1*;MPTP counter DR=23*
Cc1ccc(C)c(Cn2c(C(=O)O)c(C=O)c3ccccc32)c1 | 2 | 7 | -35 | 0 | 4 | 110 | /
CCN(CCCl)c1cc(CN(C)C)cc(NC(=O)c2ccc(C(=O)Nc3cc(CN(C)C)cc(N(CC)CCCl)c3)cc2)c1 | 82* | / | 51* | 0 | -15 | / | -32 | FAS-TE conf=45
CC1N=C(c2ccccc2)c2cc(Br)ccc2NC1=O (centres undefined) | 3 | 20 | -2 | 0 | -5 | 113 | /
Cc1cc(S(=O)(=O)NC(C)C)ccc1OCC(=O)N1CCN(Cc2ccc3c(c2)OCO3)CC1 | 22 | 4 | 20 | 2 | -8 | 104 | /
COP(=O)(OC)C(NC(C)=O)C(Cl)(Cl)Cl (centres undefined) | -5 | / | -8 | 0 | 6 | 107 | /
CC(C)(C)c1ccc(C(=O)C2CCCN(Cc3ccon3)C2)cc1 (centres undefined) | 1 | 41 | -20 | 0 | 2 | 94 | /
CC(C)c1ccc(C(c2c(O)c3ccccc3oc2=O)c2c(O)c3ccccc3oc2=O)cc1 | 78* | / | 45 | 0 | -9 | / | 2 | MPTP swell DR=3.9*;MPTP counter DR=<2.5*
CS(=O)(=O)c1ccc(C2=C(CNC(=O)c3nccs3)[C@H]3CC[C@@H](C2)N3Cc2ccccc2)cc1 | 0 | / | -6 | 0 | 3 | / | /
CN1[C@@H]2CCC[C@H]1CC(=O)C2 | -2 | / | 0 | 0 | 3 | / | /
CCCCn1c(O)c(C(CC)=NCc2ccc3c(c2)OCO3)c(=O)[nH]c1=O | 68* | -8 | 14 | 3 | -25 | 110 | 27*
COc1ccc(Cl)cc1C(=O)C1CCCN(Cc2cnc(C)s2)C1 (centres undefined) | -1 | 151 | 3 | 0 | -7 | 91 | /
CN(C)c1ccccc1 | 3 | / | -3 | 0 | -1 | / | /
SMILES | MPTP block | Mot1-301 SUMO | FAS-TE inh | aDG glyco up | Cardio protect | CR mimetic SO | Rh123 counter | others
O=C1NC(=O)N(c2ccccc2)C(=O)/C1=C/C=C/c1ccco1 | 1 | -3 | -2 | 0 | 18 | 93 | /
COC[C@H]1OC(=O)c2coc3c2[C@@]1(C)C1=C(C3=O)[C@@H]2CCC(=O)[C@@]2(C)C[C@H]1OC(C)=O | 0 | / | -5 | 0 | -3 | / | /
Cc1[nH]c2c(C(F)(F)F)cccc2c1CCN | 73* | -7 | -4 | 0 | 10 | 99 | -7 | MPTP swell DR=i;MPTP counter DR=>80
CCCCCCCC(=O)NC(Oc1ccccc1[N+](=O)[O-])C(Cl)(Cl)Cl (centres undefined) | 70* | 7 | 32 | 0 | -10 | 94 | 59*
CCOC(=O)C1(c2ccccc2)CCN(CCC(=O)Nc2cccc(Br)c2)CC1 | 77* | / | 16 | 4 | -9 | / | 11
C[C@]12CCC3[C@@H](CC[C@@H]4C[C@H](O)CC[C@]34C)[C@@H]1CCC2=O (some centres undefined) | 1 | 37 | 0 | 0 | -5 | 66 | /
Cc1ncoc1C(=O)NCC1=C(c2ccc(S(C)(=O)=O)cc2)C[C@@H]2CC[C@H]1N2CCOc1ccccc1 | -1 | / | -6 | 0 | 8 | / | /
C[C@]12CCC(=O)C=C1CCC1C2CC[C@@]2(C)C1CC[C@@H]2O (some centres undefined) | / | 16 | -3 | 0 | -2 | 92 | /
C/C(CC(c1ccccc1)c1c(O)c2ccccc2oc1=O)=N\Nc1ccc([N+](=O)[O-])cc1[N+](=O)[O-] (centres undefined) | 90* | 17 | 18 | 0 | -6 | 112 | 77*
CC(c1ccccc1)n1cncc1C(=O)O (centres undefined) | 2 | -18 | -8 | 0 | 10 | 104 | /
CC(C)(C)n1nnnc1C(CCc1ccccc1)N1CCC2(CC1)C(=O)NCN2c1ccccc1 (centres undefined) | 3 | / | 26 | 0 | 7 | / | /
CN1CCN(c2cc(N3CCCCCC3)c(F)cc2[N+](=O)[O-])CC1 | 52* | -9 | -3 | 0 | 20 | 99 | -6 | MPTP swell DR=13*;MPTP counter DR=>80
